The list is not random: actives were taken first. Their share in the collection is about 1.6%.
OPRM1-OPRD1 inv: inverse agonist of human OPRM1-OPRD1 heterodimerization | inhibition, % at 9.3 µM | 340,000 tested, 0.21% active | P35372+P41143 | cell-based MOR-DOR heterodimer luminescence, inverse agonism | AID 504357; in the data active = inhibition above about 22%, passing the limit was not always enough;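 note: 0% = cells with DMSO and 100% = wells without cells with DMSO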
HTR5A inv ag: HTR5A inverse agonism, opioid heterodimer counter-screen | 340,000 tested, 0.083% active | inhibition, % at 9.3 µM | P47898 | HTR5A cell line, luminescence; in the data active = inhibition mostly above about 23%, no sharp cut-off; inactive = mostly below about 18%;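 note: 0% = cells with DMSO and 100% = no-cell wells with DMSO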
Target sequence (P47898 whole entry, looked up): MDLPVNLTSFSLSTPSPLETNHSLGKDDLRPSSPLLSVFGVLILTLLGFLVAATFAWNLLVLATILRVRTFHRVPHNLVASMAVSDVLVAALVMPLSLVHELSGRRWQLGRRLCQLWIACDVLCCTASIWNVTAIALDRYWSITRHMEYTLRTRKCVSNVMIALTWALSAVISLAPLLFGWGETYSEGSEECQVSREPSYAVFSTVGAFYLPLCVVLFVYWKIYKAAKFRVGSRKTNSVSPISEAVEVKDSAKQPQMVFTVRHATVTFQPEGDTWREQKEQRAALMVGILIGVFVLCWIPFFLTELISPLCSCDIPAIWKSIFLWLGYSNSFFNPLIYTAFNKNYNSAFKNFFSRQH
MOR-DOR ag: OPRM1-OPRD1 heterodimerization agonism; P35372+P41143; cells, luminescence; activation, % at 9.3 µM; 340,000 tested, 0.3% active; AID 504326; in the data active = activation above about 18%;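 note: 0% = vehicle-treated cells and 100% = reference agonist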
m5-HT2A agonist: activates the mouse 5-HT2A serotonin receptor | CHO-K1 mHTR2A beta-arrestin complementation, luminescence; percent of 30 µM serotonin response | activation, % at 7.6 µM | 360,000 tested, 0.66% active | AID 624169;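 active = activation above a run cutoff, the mean activation of all tested compounds plus 3 SD, cut at about 14% in these data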;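 note: 0% = plate median of compound wells and 100% = 30 µM serotonin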
HTR5A ag: counter-screen for OPRM1-OPRD1 agonists: human HTR5A agonism | HTR5A agonist assay, luminescence, cell-based | activation, % at 9.3 µM | 340,000 tested, 0.61% active | AID 504692; in the data active = activation mostly above about 9.5%, no sharp cut-off; inactive = mostly below about 7.6%;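 note: 0% = cells with vehicle only and 100% = reference agonist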
MOR ag counter: activates human mu opioid receptor in HTR2A counterscreen; shares compounds with m5-HT2A agonist; U2OS OPRM1 beta-arrestin PathHunter, luminescence; DMSO 0%, DAMGO 9.3 µM 100%; activation, % at 9.3 µM; 2,300 tested, 5.3% active; AID 624380;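 active = mean activation above the mean of DMSO-only wells plus 3 SD, cut at about 0.5% in these data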
m5-HT2A ag conf: mouse HTR2A agonism confirmed; shares compounds with m5-HT2A agonist; activation, % at 7.6 µM; CHO-K1 PathHunter beta-arrestin recruitment, luminescence; DMSO 0%, 30 µM serotonin 100%; 2,300 tested, 19% active;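 active = mean activation across triplicates above the hit threshold derived in the original primary screen, cut at about 15% in these data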
* = called active by the depositor; . = not tested or not shown.

SMILES | OPRM1-OPRD1 inv | HTR5A inv ag | MOR-DOR ag | m5-HT2A agonist | HTR5A ag | MOR ag counter | m5-HT2A ag conf
Cc1ccnc(NCc2cc(Cl)cc(Cl)c2O)c1 | . | . | . | -2 | . | . | .
Nc1nc(SCC(=O)Nc2ccc([N+](=O)[O-])cc2)[nH]c(=O)c1NC(=O)c1ccc(Br)cc1 | 10 | 8 | -3 | -1 | 3 | . | .
Clc1ccc(CSc2nnc(CNc3cccc(Cl)c3)o2)cc1 | -25 | 12 | 4 | -5 | 6 | . | .
Cc1ccc(C(=O)O)cc1NC(=O)CN1C(=O)C2C3c4ccccc4C(Br)(c4ccccc43)C2C1=O (stereo not drawn) | 6 | 6 | -1 | -2 | -2 | . | .
CCOC(=O)C1CCCN(CC(=O)Nc2cc(C)cc(C)c2)C1 (stereo not drawn) | 6 | -13 | -1 | -6 | -2 | . | .
Cc1ccc(OCC(=O)Nc2ccc(C)c(S(=O)(=O)N3CCCCC3)c2)c([N+](=O)[O-])n1 | -24 | -4 | 4 | 5 | 1 | . | .
CCCc1cc(=O)[nH]c(N2CCN(Cc3ccc4c(c3)OCO4)CC2)n1 | 15 | 2 | -3 | 10 | 0 | . | .
O=C(COc1cc(Cl)c(Cl)cc1Cl)Nc1cccc(O)c1 | -40 | 7 | 8 | 22* | -2 | 0 | -1
O=[N+]([O-])c1ccc2c(c1)C=C1CCCCC1(N1CCCC1)O2 (stereo not drawn) | -22 | -16 | 4 | 1 | 5 | . | .
Cc1ccc(CNC(=O)C2CC(=O)OC23CCCC3)c(C)c1 (stereo not drawn) | 10 | -8 | -2 | 16* | 7 | 0 | 1
COc1cc(C(=O)Nc2cccc(-c3nncn3C)c2)cc(OC)c1OC | 10 | 22 | -2 | 15* | -6 | -1 | -4
Cc1ccc(C(=O)N/C(=C/c2ccc(-c3cccc([N+](=O)[O-])c3)o2)C(=O)NC(C)C)cc1 | -36 | -1 | 6 | 21* | 6 | 0 | 1
CCC(=O)NCc1csc(-c2cccs2)n1 | 3 | -17 | -1 | 39* | 7 | -1 | -2
C[C@H](NS(=O)(=O)OCC(Cl)(Cl)Cl)C1CC1c1ccccc1 (stereo partly drawn) | -42 | -9 | 8 | 14 | 2 | . | .
CC(C)(C)Nc1nc2nonc2nc1NC(C)(C)C | 0 | 2 | 0 | 36* | 6 | 0 | 20*
CC(=O)c1cn(CC(=O)Nc2ccccc2)c2ccccc12 | 10 | -12 | -2 | 20* | 5 | -1 | 1
O=C(C[n+]1ccccc1)N1CCCc2ccccc21 | 11 | 2 | -2 | 20* | -1 | 0 | 2
COc1ccccc1CNC(=O)COC(=O)CCN=C1NS(=O)(=O)c2ccccc21 | 0 | -3 | 0 | 4 | -3 | . | .
NC1=C(Cl)C(=O)c2ccccc2C1=O | -33 | -7 | 7 | 17* | 2 | 0 | -3
Cc1c(C(=O)N2CCN(c3ccc(F)cc3)CC2)sc2ncnc(N3CCN(c4ccccn4)CC3)c12 | -26 | -22 | 5 | -9 | 7 | . | .
CCOC(=O)c1c(O)c2c(n(Cc3ccco3)c1=O)CCCC2 | -21 | -58 | 4 | 15* | 3 | 0 | 6
O=[N+]([O-])c1cccnc1N1CCN(Cc2ccc3c(c2)OCO3)CC1 | 7 | 8 | -1 | 29* | 4 | 0 | 68*
CC[C@@H]1C=C(C(=O)O)[C@H](c2ccc(C)cc2)N1S(=O)(=O)c1ccc(C)cc1 | 3 | 14 | -1 | 7 | -4 | . | .
CN(CC(=O)Nc1ccc(Cl)c(C(F)(F)F)c1)C(=O)c1ccc(OCC2CCCO2)cc1 (stereo not drawn) | -15 | 1 | 3 | -7 | 0 | . | .
C#CCn1cnc2c(oc3ccccc32)c1=O | 5 | -10 | -1 | -1 | 3 | . | .
SMILES | OPRM1-OPRD1 inv | HTR5A inv ag | MOR-DOR ag | m5-HT2A agonist | HTR5A ag | MOR ag counter | m5-HT2A ag conf
COC(=O)/C(=N/Nc1ccccc1OC)N1CCCc2ccccc21 | -37 | 17 | 8 | 1 | -5 | . | .
CC1=CC2=C(C=O)C(=O)C(C)(O)C(O)C2=CO1 (stereo not drawn) | . | . | . | 2 | . | . | .
O=C(Cc1cc(C(F)(F)F)cc(C(F)(F)F)c1)Nc1c(-c2ccccc2)[nH][nH]c1=O | . | . | . | 28* | . | -1 | -2
CCCCN(C)CCN1C(=O)C2C(C(=O)Nc3ccc(C)cc3)C3C=CC2(O3)C1C(=O)NC1CCCCC1 (stereo not drawn) | -18 | 0 | 2 | -8 | 0 | . | .
O=C(O)C1CC1C(=O)N1CCN(c2ccc(Cl)c(Cl)c2)CC1 (stereo not drawn) | 5 | 15 | -1 | 36* | -4 | -1 | 19*
COc1ccc(O)c(/C=N/N=C2/C(=O)Nc3ccccc32)c1 | -19 | -11 | 4 | -2 | 4 | . | .
CN(C)c1ccc(C(=O)c2ccccc2C(=O)O)c(O)c1 | 10 | 11 | -2 | 17* | 5 | -1 | -2
CC(C)(C)C(=O)Cn1c(=N)n(Cc2ccccc2)c2ccccc21 | 1 | -14 | 0 | 6 | 6 | . | .
COc1ccc(-c2cc(C(=O)N3CCCCC3)no2)cc1OC | 18 | 8 | -3 | 1 | 0 | . | .
COc1ccc(S(=O)(=O)N2CCOC2CNC(=O)C(=O)NCCc2ccccc2)cc1C (stereo not drawn) | -2 | -1 | 0 | 16* | 1 | -1 | -5
CSCCC(NC(=O)c1ccccc1)C(=O)N1CCN(C(C)=O)CC1 (stereo not drawn) | 17 | 10 | -4 | 7 | 0 | . | .
C=CCn1c(=O)/c(=C/c2ccc(C)o2)s/c1=C(/C#N)C(=O)c1ccccc1 | -26 | 30 | 5 | 15* | 7 | -1 | -8
CC1CN(C(=O)c2ccc(NS(=O)(=O)c3ccc(F)c(F)c3)cc2)CC(C)O1 (stereo not drawn) | -1 | 4 | 0 | 1 | -2 | . | .
CC(C)[C@H](NC(=O)c1ccc(C(C)(C)C)cc1)C(=O)N1CCN(Cc2ccc3c(c2)OCO3)CC1 | 3 | -8 | 0 | 34* | 2 | 0 | 70*
O=C(COc1ccccc1)N/N=C/c1ccc([N+](=O)[O-])o1 | -46 | -12 | 7 | -2 | -3 | . | .
CCc1cccc(C)c1NC(=O)CC(C)(C)CC(=O)O | 1 | -21 | 0 | 18* | -6 | 0 | -3
COc1ccc(OC)c(CN2CCN(C(=O)c3ccco3)CC2)c1 | -11 | -21 | 2 | 16* | 5 | 1.2* | 34*
CCOC(=O)c1cc2cc(OC)ccc2n1C1CCN(CCc2ccccc2)CC1 | . | . | . | 20* | . | 0 | -7
O=C(Nc1ccccn1)[C@@H]1CCC(=O)N1C(=O)OCc1ccccc1 | 7 | -20 | -1 | 18* | 7 | 0 | -3
COc1cc(NC(=O)c2ccco2)c(OC)cc1NC(=O)Nc1ccc(Cl)cc1 | -51 | -21 | 8 | 15* | 8 | 0 | -2

High-throughput results from PubChem BioAssay.
